# The source made the active and inactive calls.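 Rule for the calls, unless noted: active = compounds whose cell count with miR-34 switched on is under 0.7 times the count with it off; inactive = the rest.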
# Experiments:
# [1] = viability loss with induced miR-34 in A549 – imaging, A549 dox-inducible miR-34, nuclei and caspase counts, primary screen (AID 1347080); conditions: A549 miR-34 inducible, Hoechst nuclei count, 48 h
# [2] = MELAS cybrid and Rieske KO viability enhancers – cell-based, MELAS cybrids, Rieske KO mouse fibroblasts, CellTiter-Glo, primary screen (AID 1508586;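 active = mean z-score across replicates of 1.96 or higher in either the MELAS or the Rieske mutant cell line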;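 note: z relative to plate mean and SD of compound and empty wells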); conditions: low glucose
# [3] = system: Hepatitis C virus NS3 helicase; assay: blockers of NS3h binding to ssDNA – biochemical, fluorescence polarization, LOPAC1280 library, primary screen (AID 687035; in the data active = inhibition above about 37%); conditions: Purified HCV NS3 helicase, Cy5-dT15 ssDNA binding fluorescence polarization; stronger effect = higher value; concentration not given here
# [4] = compounds altering Cy5-DNA-NS3h complex signal – biochemical, LOPAC1280, artefact control for HCV NS3 helicase inhibitor project (AID 687037; call rule not given here); conditions: Cy5-DNA-NS3h complex fluorescence interference counterscreen
# [5] = blockers of cellular phospholipid synthesis – cell-based, LOPAC library, screen 4, primary screen (AID 1347384; call rule not given here); conditions: animal cells, phospholipid biosynthesis inhibition screen; at 10 µM
# [6] = galactose survival enhancers in mitochondrial complex I cybrids – cell-based, galactose medium, ATP luminescence, primary screen (AID 1645843;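 active = z-score of at least 1.8 in each of two replicates, scored against plate mean and spread of sample wells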;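 note: positive z means more ATP and so rescue of galactose-driven cybrid death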); conditions: complex I mutant cybrid cells, 72 h, stronger effect = higher value
# [7] = compounds altering circadian rhythm period length – cell-based, LOPAC library, luminescence reporter (AID 2774; call rule not given here;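 note: values are relative to mean of DMSO wells on each plate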); conditions: circadian reporter cells, at 7 µM, actives lie on both sides
# [8] = stronger effect = lower value, cell number ratio, induced over uninduced
# [9] = measured here: relative caspase fold change +Dox/-Dox
# [10] = measured here: total cells with miR-34 induction, stronger effect = lower value
# [11] = measured here: total cells without miR-34 induction
# [12] = MELAS cybrid survival, CellTiter-Glo 48 h, stronger effect = higher value
# [13] = Rieske KO mouse fibroblast survival, CellTiter-Glo 72 h
SMILES,"fold change [1, 8]","fold change [1, 9]","cell count [1, 10]","cell count [1, 11]","z-score [2, 12]","z-score [2, 13]",inhibition [3],fluorescence ratio (interference) [4],outcome [5],z-score [6],period change [7]
OCc1ccccc1OC1OC(CO)C(O)C(O)C1O (stereo not given),0.944 (inactive),0.784,9350,9900,-0.348 (inactive),0.733,–,–,–,–,–
CN(C)C(CCOc1cccc2ccccc12)c1ccccc1 (stereo not given),0.873 (inactive),1.7,6850,7850,-0.416 (inactive),0.392,–,–,–,–,–
Brc1c(Br)c(Br)c2[nH]cnc2c1Br,1.11 (inactive),2.37,3750,3380,–,–,0% (inactive),1 (inactive),inactive,-1.17 (inactive),–
N#CSc1cc(SC#N)c(N)nc1N,1.07 (inactive),0.703,1940,1820,-0.481 (inactive),-2.9,–,–,–,–,–
C[C@]12CC[C@H]3c4ccc(OC(=O)c5ccccc5)cc4CC[C@H]3[C@@H]1CCC2O (stereo not given in full),0.921 (inactive),0.673,8340,9050,-0.15 (inactive),-0.151,–,–,–,–,–
C[C@H]1CC[C@H]2[C@@H](C)C(OC(=O)CCC(=O)O)O[C@H]3O[C@@]4(C)CC[C@@H]1[C@]32OO4 (stereo not given in full),0.953 (inactive),0.708,4220,4430,-0.298 (inactive),-0.0832,–,–,–,–,–
CC1CCN(CCC2CCCN2S(=O)(=O)c2cccc(O)c2)CC1 (stereo not given),0.96 (inactive),0.546,7750,8080,-0.371 (inactive),-0.0766,–,–,–,–,–
Cc1cc2c(cc1Cl)N(C(=O)Nc1ccnc3ccccc13)CC2,1.12 (inactive),1.03,10500,9390,–,–,-1% (inactive),0.9 (inactive),inactive,-0.09 (inactive),–
O=C1CN(/N=C/c2ccc(-c3ccc([N+](=O)[O-])cc3)o2)C(=O)N1,0.852 (inactive),0.844,3600,4220,–,–,–,–,inactive,–,0.19 h (inactive)
CC(C)c1cc(-c2ccc(F)c3ccccc23)nc(N)n1,0.949 (inactive),0.444,7570,7980,-0.214 (inactive),0.0729,–,–,–,–,–
c1ccc2c(c1)CCC[C@H]2Nc1nc2ccccc2[nH]1,1.09 (inactive),0.557,7820,7150,–,–,-3% (inactive),1 (inactive),inactive,-0.675 (inactive),–
OCC1OC(O[C@]2(CCl)OC(CCl)C(O)C2O)C(O)C(O)C1Cl (stereo not given in full),0.895 (inactive),0.674,8040,8990,-0.278 (inactive),-0.16,–,–,–,–,–
CC(C)N(CCCNC(=O)Nc1ccc(C(C)(C)C)cc1)CC1OC(n2cc(Br)c3c(N)ncnc32)C(O)C1O (stereo not given),0.844 (inactive),1.16,7150,8480,-0.128 (inactive),-0.178,–,–,–,–,–
CC(=O)O[C@@]1(C(C)=O)CC[C@H]2[C@@H]3CC(C)C4=CC(=O)CC[C@]4(C)[C@@H]3CC[C@@]21C (stereo not given in full),0.92 (inactive),0.806,7550,8200,-0.365 (inactive),-0.106,–,–,–,–,–
CC[C@]1(O)C[C@H]2CN(CCc3c([nH]c4ccccc34)[C@@](C(=O)OC)(c3cc4c(cc3OC)N(C)[C@@H]3C45CCN4CC=C[C@@](CC)(C(OC(C)=O)[C@]3(O)C(=O)OC)[C@H]45)C2)C1 (stereo not given in full),1.18 (inactive),0.78,1480,1260,0.649 (inactive),-0.168,–,–,–,–,–
CCC1C(=O)N(C)c2cnc(Nc3ccc(C(=O)NC4CCN(C)CC4)cc3OC)nc2N1C1CCCC1 (stereo not given),1.18 (inactive),0.761,1360,1150,1.18 (inactive),-1.35,–,–,–,–,–
COc1ccc(-c2cc3ncc(C)n3c(Nc3ncccc3C(N)=O)n2)cc1OC,0.944 (inactive),1.3,8700,9220,–,–,-1% (inactive),1 (inactive),inactive,0.16 (inactive),–
OCC1O[C@H]([S-])[C@@H](O)C(O)[C@@H]1O.[Au+] (stereo not given in full),0.895 (inactive),0.924,6430,7180,–,–,36% (inactive),1 (inactive),inactive,-1.29 (inactive),–
CCOC(=O)O[C@@]1(C(=O)OCCl)CC[C@H]2[C@@H]3CCC4=CC(=O)C=C[C@]4(C)[C@@H]3C(O)C[C@@]21C (stereo not given in full),0.859 (inactive),1.25,5320,6190,-0.313 (inactive),-0.191,–,–,–,–,–
N#CC1C[C@@H]2C[C@H]2N1C(=O)C(N)C12CC3CC(CC(O)(C3)C1)C2 (stereo not given in full),0.986 (inactive),0.858,7460,7570,-0.404 (inactive),0.586,–,–,–,–,–
COc1ccc2c(c1)CCC1C2CC[C@@]2(C)C1CC[C@@H]2NCCCCCCN1C(=O)CCC1=O (stereo not given in full),1.08 (inactive),0.876,8060,7440,–,–,-3% (inactive),1 (inactive),inactive,-1.29 (inactive),–

SMILES,"fold change [1, 8]","fold change [1, 9]","cell count [1, 10]","cell count [1, 11]","z-score [2, 12]","z-score [2, 13]",inhibition [3],fluorescence ratio (interference) [4],outcome [5],z-score [6],period change [7]
CCC1=CC2CN(C1)Cc1c([nH]c3ccccc13)[C@@](C(=O)OC)(c1cc3c(cc1OC)N(C)[C@@H]1[C@@]34CCN3CC=C[C@@](CC)(C(OC(C)=O)[C@]1(O)C(=O)OC)[C@@H]34)C2 (stereo not given in full),1.11 (inactive),0.608,1810,1620,2.06 (active),-0.337,–,–,–,–,–
C#CCC(Cc1cnc2nc(N)nc(N)c2n1)c1ccc(C(=O)NC(CCC(=O)O)C(=O)O)cc1 (stereo not given),1.12 (inactive),0.784,2390,2130,-0.188 (inactive),0.624,–,–,–,–,–
C=CC1CN2CC[C@H]1C[C@H]2C(O)c1ccnc2ccc(OC)cc12 (stereo not given in full),0.964 (inactive),0.844,8110,8420,-0.205 (inactive),-0.396,–,–,–,–,–
CS(=O)(=O)c1ccc(C(O)C(CO)NC(=O)C(Cl)Cl)cc1 (stereo not given),0.959 (inactive),1.06,8650,9010,-0.348 (inactive),0.589,–,–,–,–,–
CCN1CC(C)n2c(c(O)c3c(=O)n(Cc4ccc(F)c(Cl)c4)nc(C(=O)NC)c32)C1=O (stereo not given),1.07 (inactive),0.451,7640,7150,-0.423 (inactive),0.325,–,–,–,–,–
CC(=O)C1=C(O)C=C2Oc3c(C(C)=O)c(O)c(C)c(O)c3[C@]2(C)C1=O,0.866 (inactive),1.11,5890,6800,-0.25 (inactive),0.769,–,–,–,–,–
C=CCNc1ncnc2ccc(Br)cc12,0.949 (inactive),0.896,7410,7810,–,–,0% (inactive),1 (inactive),inactive,-1.29 (inactive),–
N#CC1CCCN1C(=O)CNC12CC3CC(CC(O)(C3)C1)C2 (stereo not given),0.959 (inactive),0.68,8400,8750,-0.00674 (inactive),0.11,–,–,–,–,–
Clc1nccc2c1ccc1ccccc12,1.47 (inactive),1.16,8620,5870,–,–,-2% (inactive),1 (inactive),inactive,0.565 (inactive),–
O=c1ccc2c(OCCCCc3ccccc3)c3ccoc3cc2o1,1.08 (inactive),1.92,8160,7580,–,–,0% (inactive),1 (inactive),inactive,-0.515 (inactive),–
N#CC(=C1SCC(c2ccc(Cl)cc2Cl)S1)n1ccnc1 (stereo not given),0.898 (inactive),1.64,8130,9050,-0.162 (inactive),-0.0913,–,–,–,–,–
N#CC(=C(N)Sc1ccc(N)cc1)c1ccccc1C(F)(F)F,0.906 (inactive),0.881,4690,5170,-0.31 (inactive),0.82,–,–,–,–,–
O=C(Nc1ccc(S(=O)(=O)Nc2ccccc2Cl)c(Cl)c1)c1ccccn1,0.91 (inactive),0.513,8160,8970,-0.368 (inactive),-0.0416,–,–,–,–,–
CCNC(=O)c1[nH]nc(-c2cc(Cl)c(O)cc2O)c1-c1ccc(OC)cc1,1.1 (inactive),0.416,3020,2740,2.3 (active),-0.612,–,–,–,–,–
Cc1nc(NC(=O)N2CCCC2C(N)=O)sc1-c1csc(C(C)(C)C)n1 (stereo not given),0.968 (inactive),0.607,6880,7100,-0.368 (inactive),0.104,–,–,–,–,–
Cn1nc(C(C)(C)C)cc1C(=O)NC(Cc1cccc(Cl)c1)C(=O)NCC#N (stereo not given),0.927 (inactive),0.462,7540,8140,0.131 (inactive),0.0966,–,–,–,–,–
O=C1NC(=O)C(=Cc2ccc3c(c2)OC(F)(F)O3)S1,0.912 (inactive),0.633,8930,9790,-0.318 (inactive),-0.248,–,–,–,–,–
CC1=C(C(=O)OC2CCCCC2)C(c2ccc([N+](=O)[O-])cc2)C2=C(CC(C)(C)CC2=O)N1 (stereo not given),1.46 (inactive),0.547,1480,1010,-0.282 (inactive),-2.79,–,–,–,–,–
Cc1onc(-c2c(Cl)cccc2Cl)c1C(=O)NC1C(=O)N2C1SC(C)(C)C2C(=O)O (stereo not given),0.869 (inactive),0.56,8500,9780,-0.165 (inactive),-0.146,–,–,–,–,–
CC1(C)O[C@@H]2C[C@H]3[C@@H]4C[C@@H](F)C5=CC(=O)C=C[C@]5(C)[C@]4(F)C(O)C[C@]3(C)[C@@]2(C(=O)CO)O1 (stereo not given in full),0.861 (inactive),0.94,5980,6950,-0.367 (inactive),-0.28,–,–,–,–,–
CC1CC=CC=CC=CC=CC(O[C@@H]2OC(C)C(O)C(N)C2O)C[C@@H]2O[C@](O)(CC(O)C[C@H]3OC3C=CC(=O)O1)CC(O)C2C(=O)O (stereo not given in full),0.876 (inactive),1.14,7260,8280,-0.47 (inactive),-0.427,–,–,–,–,–
